Inconclusive results are not listed. Active and inactive are the calls of the source. Rule for the calls, unless noted: active = hit-call score of the fitted dose curve at least 0.9, where 1 is the maximum; inactive = score below 0.9.

A short description of assay [1]: ATG_Ets_CIS: Attagene CIS-FACTORIAL HepG2 Assay for human Erythroblast Transformation Specific (ETS) (AID 2282941). As to conditions: HepG2 ETS cis-reporter transcription, actives raise or lower the signal. In short, it runs like this: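 Cis-regulated reporter mRNA induction in HepG2 (transient transfection), 24 h exposure, RT-PCR plus capillary electrophoresis detection; DMSO serves as negative control and baseline.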

A short description of assay [2]: ATG_M_06_CIS: Attagene CIS-FACTORIAL HepG2 Assay for M06 Transcription Factor (Internal Marker) (AID 2282950). The following applies: HepG2 Attagene CIS-FACTORIAL M06 internal marker reporter; actives raise or lower the signal. The essentials:
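Steps: transfect HepG2 with multiplexed cis-element reporter constructs; dose chemical 24 h; extract RNA with DNase treatment; reverse-transcribe, PCR-amplify, 6-FAM label, HpaI digest; separate fragments by capillary electrophoresis. Activity fitted both directions versus DMSO.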

In assay [3] the target is Hypoxia-inducible factor 1-alpha (Homo sapiens) (UniProt Q16665). Nature of the assay: ATG_HIF1a_CIS: Attagene CIS-FACTORIAL HepG2 Assay for human Hypoxia Inducible Factor 1 (HIF1A) (AID 2282951). As to conditions: HepG2 Attagene cis-factorial HIF1a reporter transcription; actives raise or lower the signal. In short, it runs like this:
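HepG2 cells transiently transfected with multiplexed cis-promoter reporter units; reporter mRNA read 24 h after dosing by RT-PCR, 6-FAM primer-extension labelling, HpaI digestion and capillary electrophoresis. Bidirectional fit versus DMSO baseline.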

Assay [4] concerns the target Hepatocyte nuclear factor 6 (Homo sapiens) (UniProt Q9UBC0). Nature of the assay: ATG_HNF6_CIS: Attagene CIS-FACTORIAL HepG2 Assay for human Hepatocyte Nuclear Factor 6 (HNF6) (AID 2282952). As to conditions: HepG2 Attagene cis-factorial HNF6 reporter transcription; actives raise or lower the signal. The essentials:
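Twenty-four-hour chemical treatment of reporter-transfected HepG2 cells precedes RNA isolation, DNase-treated reverse transcription and PCR of reporter sequences. Labelled fragments are sized by capillary electrophoresis and fitted bidirectionally versus DMSO.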

The target of assay [5] is Heat shock factor protein 1 (Homo sapiens) (UniProt Q00613). Briefly: ATG_HSE_CIS: Attagene CIS-FACTORIAL HepG2 Assay for human Heat Shock Transcription Factor 1 (HSE) (AID 2282953). As to conditions: HepG2 HSE cis-reporter, Attagene RNA transcription; actives raise or lower the signal. The essentials:
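Cells were transfected with cis-element-driven reporter constructs, dosed for 24 h, then total RNA was reverse-transcribed and reporter cDNA amplified, FAM-labelled and digested with HpaI. Fragments were resolved by capillary electrophoresis; gain or loss was fitted against DMSO.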

Assay [6] in a line: ATG_Sox_CIS: Attagene CIS-FACTORIAL HepG2 Assay for human SRY-box transcription factor (SOX) (AID 2282960). The following applies: HepG2 Attagene cis-factorial SOX reporter, mRNA; actives raise or lower the signal. The essentials: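 HepG2 cells transiently transfected with cis-element-driven multiple reporter transcription units, dosed 24 h; reporter mRNA measured by RT-PCR, FAM labelling, HpaI digestion and capillary electrophoresis. Bidirectional fit versus DMSO baseline.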

A short description of assay [7]: ATG_TA_CIS: Attagene CIS-FACTORIAL HepG2 Assay for human TA Basal Promoter (AID 2282964). As to conditions: HepG2 Attagene CIS-factorial TA basal promoter reporter; actives raise or lower the signal. In short, it runs like this: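 Steps: transfect HepG2 with MRTUs; dose 24 h; isolate RNA, DNase-treat, reverse-transcribe; PCR and FAM-label reporter cDNA; digest with HpaI 2h at 37 C; run capillary electrophoresis. Activity fitted both directions against DMSO.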

Assay [8] in a line: ATG_TCF_b_cat_CIS: Attagene CIS-FACTORIAL HepG2 Assay for human T-Cell-Factor with beta-catenin (TCF/b-cat) (AID 2282965). The following applies: HepG2 TCF/beta-catenin cis-reporter transcription, actives raise or lower the signal. The essentials: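 In this cis-format system, transfected HepG2 cells report endogenous transcription factor activity. Readout after 24 h exposure is reporter transcript abundance from RT-PCR and capillary electrophoresis, analysed for gain or loss of signal versus DMSO.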

The nature of assay [9]: ATG_TAL_CIS: Attagene CIS-FACTORIAL HepG2 Assay for human TAL Basal Promoter (AID 2282966).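 Note: background control endpoint measuring basal TAL promoter reporter mRNA not a specific factor.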 The following applies: HepG2 Attagene cis-factorial TAL promoter reporter; actives raise or lower the signal. In short, it runs like this: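 Human hepatoma HepG2 cells, transfected with promoter-regulated reporter units, were treated 24 h. Reporter transcript levels, measured through RT-PCR and capillary electrophoresis, were fitted for gain or loss relative to DMSO.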

Assay [10] in a line: ATG_TGFb_CIS: Attagene CIS-FACTORIAL HepG2 Assay for human Transforming Growth Factor (TGF) (AID 2282967). As to conditions: HepG2 Attagene CIS TGFb reporter, mRNA transcription; actives raise or lower the signal. In short, it runs like this: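 Cells were dosed for 24 hours, after which total RNA was reverse-transcribed and reporter sequences amplified, labeled and sized by capillary electrophoresis. Activity was fitted in both directions against DMSO.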

Assay [11] concerns the target X-box-binding protein 1 (Homo sapiens) (UniProt P17861). Nature of the assay: ATG_Xbp1_CIS: Attagene CIS-FACTORIAL HepG2 Assay for human X-box Binding Protein 1 (XBP1) (AID 2282972). As to conditions: HepG2 XBP1 cis-element reporter, Attagene multiplex; actives raise or lower the signal. In short, it runs like this: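 Multiplexed cis-reporter readout in transfected HepG2 liver cells. Exposure lasted 24 hours. Activity in either direction was fitted against DMSO as negative control and baseline.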

In assay [12] the target is Transcriptional activator Myb (Homo sapiens) (UniProt P10242). Nature of the assay: ATG_Myb_CIS: Attagene CIS-FACTORIAL HepG2 Assay for human Myeloblastosis (Myb) Proto-Oncogene Transcription Factor (AID 2282986). The following applies: HepG2 Attagene CIS-FACTORIAL Myb reporter transcription; actives raise or lower the signal. The essentials: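 HepG2 cells were transiently transfected with cis-regulated multiple reporter transcription units reflecting endogenous Myb activity, then exposed to compound for 24 hours. Reporter mRNA was measured by RT-PCR with capillary electrophoresis; bidirectional fitting versus DMSO baseline.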
Chain of Transcriptional activator Myb (Homo sapiens) (P10242 whole entry, looked up): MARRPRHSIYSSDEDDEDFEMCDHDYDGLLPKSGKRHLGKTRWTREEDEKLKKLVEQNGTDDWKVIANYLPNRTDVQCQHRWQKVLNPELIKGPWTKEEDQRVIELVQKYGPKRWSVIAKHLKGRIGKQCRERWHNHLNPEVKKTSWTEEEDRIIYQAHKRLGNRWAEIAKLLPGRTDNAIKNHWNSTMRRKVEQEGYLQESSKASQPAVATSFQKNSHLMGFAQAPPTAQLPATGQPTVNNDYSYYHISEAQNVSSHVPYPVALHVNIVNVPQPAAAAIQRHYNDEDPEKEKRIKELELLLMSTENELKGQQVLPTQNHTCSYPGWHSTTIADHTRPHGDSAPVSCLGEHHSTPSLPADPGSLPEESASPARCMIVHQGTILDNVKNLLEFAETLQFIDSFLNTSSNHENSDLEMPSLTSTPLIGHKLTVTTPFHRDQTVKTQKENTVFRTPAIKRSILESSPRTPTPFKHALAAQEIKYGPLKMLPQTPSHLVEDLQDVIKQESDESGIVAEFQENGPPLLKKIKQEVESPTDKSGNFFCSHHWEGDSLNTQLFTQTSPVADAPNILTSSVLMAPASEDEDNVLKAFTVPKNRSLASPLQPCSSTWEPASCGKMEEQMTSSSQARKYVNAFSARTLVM

Assay [13] has as its target Nuclear respiratory factor 1 (Homo sapiens) (UniProt Q16656). Briefly: ATG_NRF1_CIS: Attagene CIS-FACTORIAL HepG2 Assay for human Nuclear Respiratory Factor 1 (NRF1) Orphan Gene (AID 2282987). As to conditions: HepG2 NRF1 cis-element reporter, Attagene multiplex; actives raise or lower the signal. In short, it runs like this:
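HepG2 cells transiently transfected with multiple reporter transcription units under cis-regulatory promoter control, so endogenous transcription-factor activity is read. After 24 h compound exposure, reporter mRNA quantified by RT-PCR, fluorescent labelling, HpaI digestion and capillary electrophoresis; bidirectional fitting versus DMSO.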

The target of assay [14] is Myc proto-oncogene protein (Homo sapiens) (UniProt P01106). Briefly: ATG_Myc_CIS: Attagene CIS-FACTORIAL HepG2 Assay for human Myelocytomatosis (Myc) Proto-Oncogene Transcription Factor (AID 2282990). As to conditions: HepG2, Attagene cis-reporter transcription factor activity; actives raise or lower the signal. In short, it runs like this: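 DMSO-normalised, bidirectionally fitted reporter mRNA signal. HepG2 cells transfected with cis reporter constructs, treated 24 h; transcripts detected by RT-PCR, 6-FAM primer extension and CE.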
Chain of Myc proto-oncogene protein (Homo sapiens) (P01106 whole entry, looked up): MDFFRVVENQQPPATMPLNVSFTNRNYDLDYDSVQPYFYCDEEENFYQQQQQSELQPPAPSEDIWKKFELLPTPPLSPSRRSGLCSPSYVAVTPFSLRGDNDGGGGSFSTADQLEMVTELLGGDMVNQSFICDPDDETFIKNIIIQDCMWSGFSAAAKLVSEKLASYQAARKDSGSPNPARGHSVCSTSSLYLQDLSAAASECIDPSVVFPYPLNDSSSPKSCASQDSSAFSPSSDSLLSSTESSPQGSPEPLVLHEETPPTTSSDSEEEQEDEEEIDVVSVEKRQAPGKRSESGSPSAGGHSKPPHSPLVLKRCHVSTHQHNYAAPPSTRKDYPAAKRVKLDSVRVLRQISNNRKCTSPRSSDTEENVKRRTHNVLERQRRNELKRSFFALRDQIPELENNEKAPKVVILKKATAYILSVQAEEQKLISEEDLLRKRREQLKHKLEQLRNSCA

Assay [15] is described as follows: ATG_NRF2_ARE_CIS: Attagene CIS-FACTORIAL HepG2 Assay for human Nuclear Factor Erythroid 2 Related Factor 2 (NFR2) response to Antioxidant Response Elements (ARE) (AID 2282992).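 For AC50: reporter mRNA level measured by RT-PCR and capillary electrophoresis fluorescence.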 As to conditions: HepG2 Attagene ARE/NRF2 reporter, transcription factor activity; actives raise or lower the signal. In short, it runs like this:
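Endogenous transcription factor activity in human liver HepG2 cells is tracked via a cis-element-driven reporter within a multiplexed set. mRNA induction is read by RT-PCR and capillary electrophoresis after 24 h, with DMSO as baseline.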

Assay [16] is described as follows: ATG_Oct_MLP_CIS: Attagene CIS-FACTORIAL HepG2 Assay for human Octamer-Binding Transcription Factor (Oct) (AID 2282993). As to conditions: HepG2 Attagene cis-factorial Oct reporter, mRNA; actives raise or lower the signal. In short, it runs like this: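 Multiplexed cis-reporter assay in human liver HepG2 cells, 24 h incubation. Reporter RNA amplified and labelled, then resolved by capillary electrophoresis; DMSO serves as negative control and baseline.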

Assay [17] addresses Cellular tumor antigen p53 (Homo sapiens) (UniProt P04637). Briefly: ATG_p53_CIS: Attagene CIS-FACTORIAL HepG2 Assay for human p53 Transcription Factor (AID 2282994). As to conditions: HepG2 p53 cis-element reporter, Attagene mRNA; actives raise or lower the signal. The essentials: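 Steps: transfect HepG2 with multiplexed cis reporter constructs; dose chemicals 24 h; extract RNA, reverse-transcribe, PCR-amplify reporter sequences; FAM-label, HpaI-digest, resolve fragments by CE. Activity fitted both directions relative to DMSO.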

Assay [18] has as its target Nuclear receptor subfamily 1 group I member 2 (Homo sapiens) (UniProt O75469). Nature of the assay: ATG_PXR_TRANS: Attagene TRANS-FACTORIAL HepG2 Assay for human Pregnane X Receptor (PXR) (AID 2283008; active = hit-call score of the fitted dose curve at least 0.9, where 1 is the maximum). The essentials:
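HepG2 transfected (FuGene 6) with GAL4-UAS reporter units + PXR-Gal4 chimera; dosed 24 h. Total RNA → oligo(dT) RT → PCR → 6-FAM primer extension → HpaI cut → CE. Gain-of-signal vs DMSO.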

A short description of assay [19]: ATG_XTT_Cytotoxicity: Cytotoxicity Assessment in the Attagene TRANS-FACTORIAL HepG2 Assay (AID 2283584; active = hit-call score of the fitted dose curve at least 0.9, where 1 is the maximum). In short, it runs like this: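 24 h chemical exposure of reporter-transfected HepG2; XTT signal loss vs DMSO indicates cytotoxicity.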

Chain of Cellular tumor antigen p53 (Homo sapiens) (P04637 whole entry, looked up, the tested form may be a part): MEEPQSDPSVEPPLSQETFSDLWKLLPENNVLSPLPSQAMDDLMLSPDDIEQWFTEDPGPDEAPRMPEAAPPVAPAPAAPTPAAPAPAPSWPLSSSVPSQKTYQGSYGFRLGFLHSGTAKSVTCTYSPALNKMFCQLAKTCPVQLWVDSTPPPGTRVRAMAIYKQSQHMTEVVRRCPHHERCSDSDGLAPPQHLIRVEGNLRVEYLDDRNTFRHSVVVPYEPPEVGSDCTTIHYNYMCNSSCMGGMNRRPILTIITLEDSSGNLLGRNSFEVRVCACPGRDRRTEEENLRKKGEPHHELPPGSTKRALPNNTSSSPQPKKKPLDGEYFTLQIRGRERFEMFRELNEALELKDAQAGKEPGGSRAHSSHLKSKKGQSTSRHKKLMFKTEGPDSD
Chain of Nuclear receptor subfamily 1 group I member 2 (Homo sapiens) (O75469 whole entry, looked up, the tested form may be a part): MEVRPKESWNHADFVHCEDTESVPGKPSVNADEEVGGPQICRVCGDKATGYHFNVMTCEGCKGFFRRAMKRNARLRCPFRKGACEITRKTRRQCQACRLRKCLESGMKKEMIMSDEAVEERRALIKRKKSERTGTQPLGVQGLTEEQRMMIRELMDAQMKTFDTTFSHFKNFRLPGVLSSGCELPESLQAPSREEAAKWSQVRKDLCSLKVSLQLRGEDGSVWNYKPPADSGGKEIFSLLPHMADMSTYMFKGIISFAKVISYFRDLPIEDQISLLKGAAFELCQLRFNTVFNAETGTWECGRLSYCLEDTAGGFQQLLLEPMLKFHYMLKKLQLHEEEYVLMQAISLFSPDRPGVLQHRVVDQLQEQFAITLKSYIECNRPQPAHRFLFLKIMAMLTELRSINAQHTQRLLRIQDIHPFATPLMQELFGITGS
Chain of X-box-binding protein 1 (Homo sapiens) (P17861 whole entry, looked up): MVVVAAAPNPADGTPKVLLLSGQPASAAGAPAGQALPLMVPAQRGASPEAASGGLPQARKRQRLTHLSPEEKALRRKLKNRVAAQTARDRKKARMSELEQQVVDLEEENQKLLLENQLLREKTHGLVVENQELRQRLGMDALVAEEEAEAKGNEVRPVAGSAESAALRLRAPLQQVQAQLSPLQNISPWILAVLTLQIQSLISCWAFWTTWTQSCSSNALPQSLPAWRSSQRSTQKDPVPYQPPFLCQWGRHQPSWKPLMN
Chain of Nuclear respiratory factor 1 (Homo sapiens) (Q16656 whole entry, looked up): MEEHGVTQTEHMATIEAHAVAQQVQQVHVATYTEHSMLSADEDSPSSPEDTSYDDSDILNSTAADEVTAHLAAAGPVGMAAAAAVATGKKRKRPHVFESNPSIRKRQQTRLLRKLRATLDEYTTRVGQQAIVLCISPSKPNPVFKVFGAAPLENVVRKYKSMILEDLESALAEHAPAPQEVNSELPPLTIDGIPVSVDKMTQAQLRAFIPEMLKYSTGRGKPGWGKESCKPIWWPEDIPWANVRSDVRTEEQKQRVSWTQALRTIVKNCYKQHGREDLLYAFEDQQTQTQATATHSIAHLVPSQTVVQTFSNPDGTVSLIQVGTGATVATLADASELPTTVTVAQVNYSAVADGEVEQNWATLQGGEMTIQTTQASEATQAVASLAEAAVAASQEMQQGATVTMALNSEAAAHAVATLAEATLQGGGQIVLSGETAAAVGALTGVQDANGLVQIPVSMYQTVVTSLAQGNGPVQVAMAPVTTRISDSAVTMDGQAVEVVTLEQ
Chain of Heat shock factor protein 1 (Homo sapiens) (Q00613 whole entry, looked up, the tested form may be a part): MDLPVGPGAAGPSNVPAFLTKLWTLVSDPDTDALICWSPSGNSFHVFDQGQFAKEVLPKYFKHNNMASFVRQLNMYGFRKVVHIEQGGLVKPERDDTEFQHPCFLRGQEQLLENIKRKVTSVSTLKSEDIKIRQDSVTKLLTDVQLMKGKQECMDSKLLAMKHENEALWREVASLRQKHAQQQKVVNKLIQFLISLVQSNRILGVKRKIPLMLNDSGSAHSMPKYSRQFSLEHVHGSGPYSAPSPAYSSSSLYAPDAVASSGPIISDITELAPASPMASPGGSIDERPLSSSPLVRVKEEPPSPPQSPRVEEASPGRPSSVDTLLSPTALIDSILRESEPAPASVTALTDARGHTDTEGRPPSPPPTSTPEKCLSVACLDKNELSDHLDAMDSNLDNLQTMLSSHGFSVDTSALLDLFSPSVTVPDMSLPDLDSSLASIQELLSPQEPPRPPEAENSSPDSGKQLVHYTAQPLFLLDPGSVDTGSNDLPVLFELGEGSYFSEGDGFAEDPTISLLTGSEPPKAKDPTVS
Chain of Hypoxia-inducible factor 1-alpha (Homo sapiens) (Q16665 whole entry, looked up): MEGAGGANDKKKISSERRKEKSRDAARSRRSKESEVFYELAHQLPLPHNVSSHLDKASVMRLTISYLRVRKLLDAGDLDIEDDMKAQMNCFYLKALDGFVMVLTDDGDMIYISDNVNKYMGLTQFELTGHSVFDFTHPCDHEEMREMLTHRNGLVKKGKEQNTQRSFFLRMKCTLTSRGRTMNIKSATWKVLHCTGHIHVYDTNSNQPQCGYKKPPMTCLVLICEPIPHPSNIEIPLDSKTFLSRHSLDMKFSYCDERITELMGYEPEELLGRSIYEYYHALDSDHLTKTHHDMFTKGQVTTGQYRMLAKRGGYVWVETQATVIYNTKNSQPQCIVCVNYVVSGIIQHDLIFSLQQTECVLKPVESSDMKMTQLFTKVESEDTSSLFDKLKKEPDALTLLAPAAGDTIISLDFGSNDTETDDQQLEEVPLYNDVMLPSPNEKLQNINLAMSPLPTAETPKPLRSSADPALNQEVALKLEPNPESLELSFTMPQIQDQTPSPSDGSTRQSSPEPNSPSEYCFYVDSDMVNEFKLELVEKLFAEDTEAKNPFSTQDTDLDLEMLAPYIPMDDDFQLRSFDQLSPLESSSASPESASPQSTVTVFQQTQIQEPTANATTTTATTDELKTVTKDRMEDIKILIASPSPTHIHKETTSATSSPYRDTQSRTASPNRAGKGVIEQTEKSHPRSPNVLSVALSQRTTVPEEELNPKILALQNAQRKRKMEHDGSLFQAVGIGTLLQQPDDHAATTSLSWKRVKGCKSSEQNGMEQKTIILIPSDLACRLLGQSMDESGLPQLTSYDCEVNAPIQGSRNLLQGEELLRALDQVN
Chain of Hepatocyte nuclear factor 6 (Homo sapiens) (Q9UBC0 whole entry, looked up, the tested form may be a part): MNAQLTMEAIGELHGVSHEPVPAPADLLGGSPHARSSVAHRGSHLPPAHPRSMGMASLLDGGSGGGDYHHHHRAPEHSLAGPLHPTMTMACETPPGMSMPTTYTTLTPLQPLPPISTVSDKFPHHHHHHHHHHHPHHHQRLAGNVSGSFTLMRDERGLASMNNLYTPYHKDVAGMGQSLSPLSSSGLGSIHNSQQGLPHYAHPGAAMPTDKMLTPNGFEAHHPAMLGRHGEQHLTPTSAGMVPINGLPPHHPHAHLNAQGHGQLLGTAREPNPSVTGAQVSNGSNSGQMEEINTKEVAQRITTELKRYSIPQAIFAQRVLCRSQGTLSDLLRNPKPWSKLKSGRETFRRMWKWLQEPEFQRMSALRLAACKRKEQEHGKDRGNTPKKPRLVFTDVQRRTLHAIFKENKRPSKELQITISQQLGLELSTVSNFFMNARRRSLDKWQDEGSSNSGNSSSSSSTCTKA

Consider `CCCCC(CC)COC(=O)CS` (stereo not given), for which the outcome in assay [1], in assay [2], in [3], in assay [4], in assay [5] and in assay [6] was inactive. Further, the outcome in assay [7], in [8], in assay [9], in assay [10], in assay [11] and in assay [12] was inactive. Further, the outcome in [13], in assay [14], in [15], in assay [16], in assay [17] and in [18] was inactive.

Take `CC(=O)c1nccs1`: the compound was classed as inactive in assay [2], in assay [3], in assay [4], in assay [5], in assay [6] and in assay [7]. Further, the outcome in assay [8], in assay [10], in assay [11], in [12], in assay [13] and in [14] was inactive. Further, the outcome in assay [15], in [16], in [17] and in [19] was inactive.

Take `O=C(c1ccccc1)c1ccccc1O`: the compound was called inactive in assay [1], in [3], in assay [5], in [6], in assay [7] and in [10]. The compound was classed as inactive in [11], in [12], in assay [13], in assay [15], in assay [16] and in assay [19]. For the same compound, the AC50 was 148 µM (active) in assay [4], 129 µM (active) in assay [8], 135 µM (active) in assay [14] and 34.4 µM (active) in [18].

Take `Cc1ccnc(N)c1`: the outcome in assay [1], in assay [2], in assay [4], in [5], in assay [6] and in [7] was inactive. For the same compound, the outcome in assay [8], in assay [9], in assay [10], in assay [11], in assay [12] and in assay [13] was inactive. Moreover, the compound was called inactive in [14], in [16], in assay [17], in [18] and in [19]. The results for the AC50 in [3] and in assay [15] were 76.7 µM (active) and 66.8 µM (active), respectively.

On to `CC(C)n1c(/C=C/[C@@H](O)C[C@@H](O)CC(=O)O)c(-c2ccc(F)cc2)c2ccccc21`, for which the outcome in assay [2], in assay [3], in assay [5], in assay [6], in assay [7] and in assay [8] was inactive. The call in assay [9], in assay [10], in assay [11], in assay [12], in [14] and in assay [16] was inactive. Besides, the compound was classed as inactive in assay [18]. Further, in assay [17], the concentration at half-maximal activity (AC50) was 26 µM (active).

Turning to `CCCCCCCCCCCCCCCCCC[N+](C)(C)C`, the half-maximal activity concentration (AC50) in assay [1] is 16.7 µM (active); in [4] it was 42.2 µM (active); in assay [5], 43.9 µM (active); in assay [6], 40.7 µM (active); in [8] it was 16.5 µM (active); in assay [10] it was 6.12 µM (active). Besides, the AC50 in assay [12] is 6.05 µM (active); in assay [13], 16.8 µM (active); in [14] it was 41.5 µM (active); in assay [15] it was 4.81 µM (active); in [16], 6.14 µM (active); in [18] it was 25 µM (active). Further, the result in [2], in assay [3], in assay [7], in assay [11], in [17] and in assay [19] was inactive.

Take `CC/C=C\CC1=C(C)CCC1=O`: the call in [1], in assay [2], in [3], in assay [4], in assay [5] and in [6] was inactive. Also, the outcome in assay [7], in assay [8], in assay [9], in assay [10], in assay [11] and in assay [12] was inactive. Besides, the result in assay [13], in assay [14], in [16], in assay [17], in assay [18] and in [19] was inactive. The concentration at half-maximal activity (AC50) in [15] is 35.9 µM (active).

For orientation: AC50 means the concentration giving half of the maximal activity seen.

(Values after PubChem BioAssay (EPA / NIEHS).)
